# Test results from PubChem BioAssay AID1159580 (chemical genetic matrix, 2015).
# Several values for one entry are separate records, joined by “and”; a condition that tells them apart may be missing. Equal entries are not always repeated. The campaign covered roughly 5,500 compounds. About 2,000 (36%) were called active. Not shown: some 18% with an inconclusive outcome. Some of the results follow. Unmarked numbers belong to inactive results. Rule as the data show it: active = normalized growth mostly below about 0.91 (no sharp cut-off); inconclusive = no clear call, values can overlap the other calls; inactive = mostly above about 0.92.
# Experiment: chemical genetic growth profiling, strain panel (AID 1159580);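 also: tested at 20 µM; growth read once vehicle control cultures reached saturation at 30 °C; 1 = growth at the plate median or of vehicle wells; lower values mean less growth of the strain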
# Settings: S. cerevisiae deletion strains, growth OD
structure (smiles),measurement,setting,value
COc1c(N2CCNC(C)C2)c(F)cc2c(=O)c(C(=O)O)cn(C3CC3)c12 (stereo unspecified),normalized growth,"locus YAL013W, strain DEP1, active compounds read low",0.984
same,normalized growth,"locus YAL021C, strain ccr4, active compounds read low",0.972
same,normalized growth,"locus YAL026C, strain drs2, active compounds read low",0.955
same,normalized growth,"locus YAL030W, strain snc1, active compounds read low",0.985
same,normalized growth,"locus YBL061C, strain skt5, active compounds read low",0.992
same,normalized growth,"locus YBR009C, strain hhf1, active compounds read low",0.968
same,normalized growth,"locus YBR021W, strain FUR4, active compounds read low",0.951
same,normalized growth,"locus YBR023C, strain chs3, active compounds read low",0.982
same,normalized growth,"locus YBR171W, strain sec66, active compounds read low",0.985
same,normalized growth,"locus YBR229C, strain ROT2, active compounds read low",1.01
same,normalized growth,"locus YBR231C, strain swc5, active compounds read low",0.985
same,normalized growth,"locus YBR279W, strain paf1, active compounds read low",0.986
same,normalized growth,"locus YCL011C, strain gbp2, active compounds read low",0.966
same,normalized growth,"locus YCL016C, strain dcc1, active compounds read low",0.899 (active)
same,normalized growth,"locus YCL029C, strain bik1, active compounds read low",1.01
same,normalized growth,"locus YCL061C, strain MRC1, active compounds read low",0.957
same,normalized growth,"locus YCL069W, strain vba3, active compounds read low",0.994
same,normalized growth,"locus YCR088W, strain abp1, active compounds read low",0.973
same,normalized growth,"locus YDL005C, strain med2, active compounds read low",0.998
same,normalized growth,"locus YDL035C, strain GPR1, active compounds read low",1
same,normalized growth,"locus YDL040C, strain nat1, active compounds read low",0.984
same,normalized growth,"locus YDL074C, strain BRE1, active compounds read low",0.965
same,normalized growth,"locus YDL101C, strain DUN1, active compounds read low",1.01
same,normalized growth,"locus YDL134C, strain PPH21, active compounds read low",1.02
same,normalized growth,"locus YDL185W, strain tfp1, active compounds read low",1.01
same,normalized growth,"locus YDL192W, strain arf1, active compounds read low",1.02
same,normalized growth,"locus YDR001C, strain nth1, active compounds read low",0.976
same,normalized growth,"locus YDR069C, strain doa4, active compounds read low",0.99
same,normalized growth,"locus YDR101C, strain arx1, active compounds read low",0.993
same,normalized growth,"locus YDR137W, strain rgp1, active compounds read low",0.883
same,normalized growth,"locus YDR150W, strain NUM1, active compounds read low",1.02
same,normalized growth,"locus YDR159W, strain sac3, active compounds read low",0.867
same,normalized growth,"locus YDR162C, strain NBP2, active compounds read low",1.01
same,normalized growth,"locus YDR195W, strain ref2",1
same,normalized growth,"locus YDR297W, strain sur2, active compounds read low",0.982
same,normalized growth,"locus YDR318W, strain mcm21, active compounds read low",1
same,normalized growth,"locus YDR334W, strain swr1, active compounds read low",0.981
same,normalized growth,"locus YDR335W, strain msn5, active compounds read low",0.972
same,normalized growth,"locus YDR388W, active compounds read low",0.993
same,normalized growth,"locus YDR392W, strain spt3, active compounds read low",0.797
same,normalized growth,"locus YDR502C, strain sam2, active compounds read low",0.996
same,normalized growth,"locus YEL003W, strain gim4, active compounds read low",0.969
same,normalized growth,"locus YEL037C, strain rad23, active compounds read low",0.981
same,normalized growth,"locus YEL061C, strain CIN8 (second series), active compounds read low",0.979
same,normalized growth,"locus YEL061C, strain CIN8, active compounds read low",1.01
same,normalized growth,"locus YER015W, strain faa2, active compounds read low",0.968
same,normalized growth,"locus YER016W, strain bim1, active compounds read low",0.985
same,normalized growth,"locus YER110C, active compounds read low",1.01
same,normalized growth,"locus YER111C, strain swi4, active compounds read low",0.997
same,normalized growth,"locus YER155C, strain BEM2 (second series), active compounds read low",0.976
same,normalized growth,"locus YER155C, strain BEM2, active compounds read low",1.01
same,normalized growth,"locus YER167W, strain BCK2, active compounds read low",0.997
same,normalized growth,"locus YFR010W, strain ubp6, active compounds read low",0.993
same,normalized growth,"locus YGL078C, strain dbp3, active compounds read low",0.995
same,normalized growth,"locus YGL086W, strain mad1, active compounds read low",0.997
same,normalized growth,"locus YGL167C, strain pmr1, active compounds read low",1
same,normalized growth,"locus YGL173C, strain kem1, active compounds read low",0.983
same,normalized growth,"locus YGL227W, strain vid30, active compounds read low",0.978
same,normalized growth,"locus YGL240W, strain doc1, active compounds read low",0.973
same,normalized growth,"locus YGL248W, strain PDE1, active compounds read low",1.01
same,normalized growth,"locus YGL253W, strain hxk2, active compounds read low",0.989
same,normalized growth,"locus YGR078C, strain PAC10, active compounds read low",1.01
same,normalized growth,"locus YGR135W, strain pre9, active compounds read low",0.989
same,normalized growth,"locus YGR229C, strain SMI1, active compounds read low",0.886
same,normalized growth,"locus YGR252W, strain gcn5, active compounds read low",0.978
same,normalized growth,"locus YHR013C, strain ard1, active compounds read low",0.919
same,normalized growth,"locus YHR027C, strain rpn1, active compounds read low",0.984
same,normalized growth,"locus YHR030C, strain SLT2, active compounds read low",1 and 0.99
same,normalized growth,"locus YHR079C, strain IRE1 (second series), active compounds read low",1
same,normalized growth,"locus YHR079C, strain IRE1, active compounds read low",1.02
same,normalized growth,"locus YHR094C, strain hxt1, active compounds read low",0.992
same,normalized growth,"locus YHR129C, strain ARP1, active compounds read low",1
same,normalized growth,"locus YHR142W, strain chs7, active compounds read low",0.954
same,normalized growth,"locus YHR200W, strain rpn10, active compounds read low",0.991
same,normalized growth,"locus YIL066C, strain RNR3, active compounds read low",1.02
same,normalized growth,"locus YIL073C, strain SPO22, active compounds read low",0.967
same,normalized growth,"locus YIL125W, strain kgd1, active compounds read low",1
same,normalized growth,"locus YIR030C, strain dcg1, active compounds read low",0.997
same,normalized growth,"locus YJL092W, strain hpr5, active compounds read low",0.961
same,normalized growth,"locus YJL095W, strain BCK1 (second series), active compounds read low",1
same,normalized growth,"locus YJL095W, strain BCK1, active compounds read low",0.936 and 1.02
same,normalized growth,"locus YJL115W, strain asf1, active compounds read low",0.948
same,normalized growth,"locus YJL129C, strain trk1, active compounds read low",0.96
same,normalized growth,"locus YJL134W, strain LCB3, active compounds read low",1.01
same,normalized growth,"locus YJL154C, strain vps35, active compounds read low",0.993
same,normalized growth,"locus YJL164C, strain tpk1, active compounds read low",0.969
same,normalized growth,"locus YJL166W, strain qcr8, active compounds read low",1
same,normalized growth,"locus YJL168C, strain set2, active compounds read low",1
same,normalized growth,"locus YJL187C, strain SWE1 (second series), active compounds read low",1.02
same,normalized growth,"locus YJR043C, strain POL32, active compounds read low",0.911
same,normalized growth,"locus YJR066W, strain TOR1, active compounds read low",0.94
